Source: PubChem BioAssay
For part of these data: Measured potencies and affinities stand elsewhere. Calls of active or inactive are those of the source.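 The calls were made as follows, unless noted: active = primary screen activator hit with a dose response curve and TRPC4 channel activation at any tested dose; inactive = no activation, no dose response, or not a primary hit.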

Assays:
[1] = tested on: TRPC4 beta (transient receptor potential cation channel C4), mouse; experiment: TRPC4 cation channel opening, retest – cell-based, Fluo4 calcium, HEK293 TRPC4beta/mu-opioid, duplicates, 10 µM, confirmation (AID 2426;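 active = fluorescence ratio normalized to control raised more than 50% in primary screen plus both repeat runs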); conditions: Fluo4 calcium fluorescence, at 10 µM; active compounds read high
[2] = tested on: transient receptor potential cation channel C4 beta (TRPC4), mouse; experiment: TRPC4 cation channel opening, second retest – cell-based, second round, Fluo4, HEK293 TRPC4beta/mu-opioid, 1 µM, confirmation (AID 2461;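 active = primary screen active and over 50% activation in each of two duplicate runs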); conditions: Fluo4 calcium fluorescence, at 1 µM; active compounds read high
[3] = tested on: TRPC4 (transient receptor potential cation channel C4 beta), mouse; experiment: potentiation of DAMGO EC20 TRPC4 response – cell-based, second round, Fluo-4, HEK293 TRPC4beta/mu-opioid, 1 µM, confirmation (AID 2554;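 active = primary screen hit whose fluorescence ratio, in both repeats, exceeds the weak agonist control mean by 3 SD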); conditions: DAMGO EC20, Fluo-4 calcium flux, at 1 µM; active compounds read high
[4] = tested on: TRPC4 beta (transient receptor potential cation channel C4), mouse; experiment: potentiation of DAMGO EC20 TRPC4 response – cell-based, Fluo-4, HEK293 TRPC4beta/mu-opioid, confirmation (AID 2555;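 active = primary screen hit whose calcium fluorescence ratio, in both repeats, exceeds the weak agonist control mean by 3 SD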); conditions: DAMGO EC20, Fluo-4 calcium flux, at 10 µM; active compounds read high
[5] = biological target: Short transient receptor potential channel 4 (Mus musculus) (UniProt Q9QUQ5); experiment: blockers of DAMGO-evoked TRPC4 calcium flux – cell-based, Fluo4, HEK293 TRPC4beta/mu-opioid, confirmation (AID 2636;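 active = calcium signal cut by more than 3 SD below the full-agonist control yet still positive, in both repeats and the earlier primary screen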); conditions: at 10 µM; active compounds read high
[6] = biological target: Short transient receptor potential channel 4 (Mus musculus) (UniProt Q9QUQ5); experiment: blockers of DAMGO-evoked TRPC4 calcium flux – cell-based, second round, Fluo4, HEK293 TRPC4beta/mu-opioid, 1 µM, confirmation (AID 2637;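 active = calcium signal ratio cut to more than 3 SD under the fully stimulated control mean yet still positive, in both repeats and the primary screen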); conditions: at 1 µM; active compounds read high
[7] = biological target: Short transient receptor potential channel 4 (Mus musculus) (UniProt Q9QUQ5); experiment: calcium entry via TRPC4 opening agents – cell-based, HEK293 TRPC4/mu-opioid, Fluo-4 calcium, dose response (AID 434937)
[8] = biological target: Short transient receptor potential channel 4 (Mus musculus) (UniProt Q9QUQ5); experiment: potentiation of DAMGO-evoked TRPC4 calcium signal – cell-based, HEK293 TRPC4/mu-opioid, Fluo-4 calcium, EC20 DAMGO, dose response (AID 434941;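 active = earlier screen potentiator hit that boosts the TRPC4 ion channel at some dose, with a dose response; inactive = no potentiation, no dose response, or not a prior hit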;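 also: calcium entry triggered by an EC20 dose of DAMGO at the co-expressed mu-opioid receptor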)
[9] = biological target: Short transient receptor potential channel 4 (Mus musculus) (UniProt Q9QUQ5); experiment: block of DAMGO-driven TRPC4 calcium entry – cell-based, HEK293 TRPC4/mu-opioid, Fluo-4 calcium, dose response (AID 434942;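 active = primary screen inhibitor hit that blocks the TRPC4 channel at some tested dose, yielding a dose curve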)
[10] = biological target: Short transient receptor potential channel 6 (Mus musculus) (UniProt Q61143); experiment: TRPC6 blockade by TRPC4 inhibitor hits – cell-based, HEK293, membrane potential dye, duplicate, selectivity assay for TRPC4 inhibitor project, confirmation (AID 434948;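 active = active in primary screen and both duplicates, each dropping signal beyond three positive-control SD with fluorescence still positive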); conditions: HEK293 TRPC6, membrane potential dye fluorescence, at 10 µM, stimulated with maximal-effect acetylcholine; active compounds read high
[11] = biological target: Short transient receptor potential channel 6 (Mus musculus) (UniProt Q61143); experiment: TRPC6 opening by TRPC4 activator hits – cell-based, HEK293, membrane potential dye, duplicate, selectivity assay for TRPC4 activator project, confirmation (AID 434950;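 active = membrane potential signal rise above negative control mean plus 3 SD in both duplicates, also active in the earlier TRPC4 screen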); conditions: HEK293 TRPC6, membrane potential fluorescence, at 10 µM; activation: active compounds read high; outcome: activation
[12] = biological target: Short transient receptor potential channel 6 (Mus musculus) (UniProt Q61143); experiment: positive modulators of mouse TRPC6 channel – HEK293 cells, membrane potential dye, duplicate, selectivity assay for TRPC4 potentiator project, confirmation (AID 434952;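 active = compound raising the membrane signal above positive-control mean plus 3 SD in both repeats, and a primary screen hit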); conditions: HEK293 TRPC6, membrane potential dye fluorescence, at 10 µM, maximal acetylcholine added after compound; active compounds read high
[13] = biological target: Short transient receptor potential channel 4 (Mus musculus) (UniProt Q9QUQ5); experiment: calcium flux activators in TRPC4/5HT1a cells, counter-screen for TRPC4 activator project, cell-based, second counter screen, HEK293 TRPC4/5HT1a, Fluo-4 (AID 434977;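 active = calcium signal rise above buffer-control mean plus 5 SD in both duplicates, and also a hit in the primary screen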); conditions: Fluo-4 calcium flux, at 10 µM; active compounds read high
[14] = serotonin-gated TRPC4 signal block – cell-based, second counter screen, HEK293 TRPC4/5HT1a, Fluo-4, counter-screen for TRPC4 inhibitor project, confirmation (AID 434978;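 active = primary screen active whose calcium signal fell more than 3 SD beyond the full-serotonin control mean in both duplicate plates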;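 also: serotonin given first at submaximal then at maximal dose after compound preincubation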); conditions: Fluo-4 calcium flux, at 10 µM, serotonin added to trigger calcium flux; active compounds read high
[15] = tested on: TRPC4 (mouse), co-expressed with 5HT1a in HEK293; experiment: enhancement of serotonin-evoked TRPC4 response – cell-based, second counter screen, HEK293 TRPC4/5HT1a, Fluo-4, counter-screen for TRPC4 potentiator project, confirmation (AID 434979;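 active = signal rise over 3 SD above mean of control wells given weak agonist, in both repeats and first screen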); conditions: Fluo-4 calcium flux, at 10 µM, serotonin added at its EC20 dose; active compounds read high
[16] = nonspecific calcium rise without TRPC4 – cell-based, HEK293 mu-opioid receptor line, counter-screen for TRPC4 activator project, confirmation (AID 449723;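 active = hit in primary screen, with calcium signal over 5 SD above buffer well mean in both duplicates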;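 also: counter screen cells carry the mu-opioid receptor alone and lack TRPC4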); conditions: HEK293 mu-opioid cells, Fluo-4 calcium fluorescence, at 10 µM; active compounds read high
[17] = nonspecific potentiation of DAMGO calcium response – cell-based, HEK293 mu-opioid receptor line, counter-screen for TRPC4 allosteric potentiator project, confirmation (AID 449724;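 active = calcium signal rise more than 3 SD above the low-dose agonist control mean, in both duplicate plates and the primary screen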); conditions: HEK293 mu-opioid receptor cells, Fluo-4 calcium flux, at 10 µM, compound added before EC20 DAMGO stimulus; active compounds read high

Chain of Short transient receptor potential channel 6 (Mus musculus) (Q61143 whole entry, looked up): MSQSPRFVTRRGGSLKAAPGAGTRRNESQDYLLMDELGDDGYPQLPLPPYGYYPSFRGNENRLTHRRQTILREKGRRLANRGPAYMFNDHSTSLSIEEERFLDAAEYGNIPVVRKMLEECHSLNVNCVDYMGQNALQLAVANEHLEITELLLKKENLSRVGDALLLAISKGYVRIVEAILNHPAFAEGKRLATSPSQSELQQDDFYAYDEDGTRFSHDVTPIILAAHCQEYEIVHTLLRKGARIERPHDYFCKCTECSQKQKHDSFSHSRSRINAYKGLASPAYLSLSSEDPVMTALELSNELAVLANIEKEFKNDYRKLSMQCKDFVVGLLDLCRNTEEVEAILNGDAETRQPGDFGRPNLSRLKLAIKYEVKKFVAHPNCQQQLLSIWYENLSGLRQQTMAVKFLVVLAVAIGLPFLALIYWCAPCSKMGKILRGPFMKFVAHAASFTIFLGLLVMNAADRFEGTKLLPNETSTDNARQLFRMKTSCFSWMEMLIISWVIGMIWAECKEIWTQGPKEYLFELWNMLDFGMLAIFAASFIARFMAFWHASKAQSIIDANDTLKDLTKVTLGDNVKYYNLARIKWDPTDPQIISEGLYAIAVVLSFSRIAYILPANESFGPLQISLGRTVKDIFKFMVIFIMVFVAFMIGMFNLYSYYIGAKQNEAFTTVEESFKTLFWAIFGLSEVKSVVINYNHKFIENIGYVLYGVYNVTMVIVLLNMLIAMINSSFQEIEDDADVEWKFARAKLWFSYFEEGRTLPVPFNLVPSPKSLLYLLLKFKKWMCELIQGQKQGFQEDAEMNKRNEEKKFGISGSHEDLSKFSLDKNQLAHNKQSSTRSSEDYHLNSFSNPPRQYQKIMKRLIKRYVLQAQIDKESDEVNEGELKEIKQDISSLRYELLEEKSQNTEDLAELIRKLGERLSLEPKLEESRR
Chain of Short transient receptor potential channel 4 (Mus musculus) (Q9QUQ5 whole entry, looked up): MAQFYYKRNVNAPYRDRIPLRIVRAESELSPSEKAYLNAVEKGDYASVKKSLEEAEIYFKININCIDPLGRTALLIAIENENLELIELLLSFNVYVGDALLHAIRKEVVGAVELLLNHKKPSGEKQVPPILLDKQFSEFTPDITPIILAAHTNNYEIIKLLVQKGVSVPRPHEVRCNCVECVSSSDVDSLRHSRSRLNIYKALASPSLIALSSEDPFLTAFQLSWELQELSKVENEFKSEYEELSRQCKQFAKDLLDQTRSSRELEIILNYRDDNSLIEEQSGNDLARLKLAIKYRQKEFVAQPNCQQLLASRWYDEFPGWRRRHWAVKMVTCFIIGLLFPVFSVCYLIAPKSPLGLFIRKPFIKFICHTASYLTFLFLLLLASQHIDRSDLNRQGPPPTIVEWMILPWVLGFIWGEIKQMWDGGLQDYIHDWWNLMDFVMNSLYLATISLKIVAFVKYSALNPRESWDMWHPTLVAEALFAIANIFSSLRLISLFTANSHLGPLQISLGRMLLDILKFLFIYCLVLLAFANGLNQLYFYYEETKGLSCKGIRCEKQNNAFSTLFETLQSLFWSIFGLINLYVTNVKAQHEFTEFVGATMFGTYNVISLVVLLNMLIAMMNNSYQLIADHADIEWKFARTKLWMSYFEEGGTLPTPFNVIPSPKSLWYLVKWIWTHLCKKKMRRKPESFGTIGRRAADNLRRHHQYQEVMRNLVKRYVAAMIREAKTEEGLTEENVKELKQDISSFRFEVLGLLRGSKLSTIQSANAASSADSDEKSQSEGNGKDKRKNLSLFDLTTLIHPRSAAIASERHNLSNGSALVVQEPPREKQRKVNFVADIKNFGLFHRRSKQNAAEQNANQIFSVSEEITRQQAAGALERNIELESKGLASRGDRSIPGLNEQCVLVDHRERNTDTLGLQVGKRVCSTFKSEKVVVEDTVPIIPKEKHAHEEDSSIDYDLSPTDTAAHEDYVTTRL

CCOc1ccccc1C(=O)NCCc1cnc[nH]1
active: potentiation [4] 10% | potentiation [15] 16.9%
inactive: outcome [1] | outcome [2] | outcome [3] | outcome [5] | outcome [6] | outcome [7] | outcome [8] | outcome [9] | outcome [10] | outcome [11] | outcome [12] | outcome [13] | outcome [14] | outcome [16] | outcome [17]

COc1ccc(F)cc1C(=O)C1CCCN(Cc2cccn2-c2ccccn2)C1 (stereo not given)
inactive: outcome [1] | outcome [2] | outcome [3] | outcome [4] | outcome [5] | outcome [6] | outcome [7] | outcome [8] | outcome [9] | outcome [10] | outcome [11] | outcome [12] | outcome [13] | outcome [14] | outcome [15] | outcome [16] | outcome [17]

NC(=O)c1ccc(Oc2ccc3c(c2)CCC3)c([N+](=O)[O-])c1
active: potentiation [4] 42% | potentiation [15] 84.5%
inactive: outcome [1] | outcome [2] | outcome [3] | outcome [5] | outcome [6] | outcome [7] | outcome [8] | outcome [9] | outcome [10] | outcome [11] | outcome [12] | outcome [13] | outcome [14] | outcome [16] | outcome [17]

CCN(CC)CCN(Cc1cc2ccc(C)cc2[nH]c1=O)C(=S)Nc1ccccc1C(=O)OC
inactive: outcome [1] | outcome [2] | outcome [3] | outcome [4] | outcome [6] | outcome [7] | outcome [8] | outcome [9] | outcome [10] | outcome [11] | outcome [12] | outcome [13] | outcome [14] | outcome [15] | outcome [16] | outcome [17]
active: inhibition [5] 85%

CCOCCCn1cnc2c(c1=O)c1nc3ccccc3nc1n2-c1ccc(C)cc1
inactive: outcome [1] | outcome [2] | outcome [3] | outcome [4] | outcome [5] | outcome [6] | outcome [7] | outcome [8] | outcome [9] | outcome [10] | outcome [11] | outcome [12] | outcome [13] | outcome [14] | outcome [15] | outcome [16] | outcome [17]

CCOc1ccc(NS(=O)(=O)c2ccc(NC(=S)NC(=O)CC(C)C)cc2)cc1
inactive: outcome [1] | outcome [2] | outcome [3] | outcome [5] | outcome [6] | outcome [7] | outcome [8] | outcome [9] | outcome [10] | outcome [11] | outcome [12] | outcome [13] | outcome [14] | outcome [16] | outcome [17]
active: potentiation [4] 15% | potentiation [15] 6.51%

CC1(C#CC[N+]2(C)CCCCC2)CCC2C(O1)c1ccccc1OC2(C)C (stereo not given)
active: potentiation [3] 8% | potentiation [4] 21%
inactive: outcome [1] | outcome [2] | outcome [5] | outcome [6] | outcome [7] | outcome [8] | outcome [9] | outcome [10] | outcome [11] | outcome [12] | outcome [13] | outcome [14] | outcome [15] | outcome [16] | outcome [17]

CCOC(=O)c1c(C)n(C)c2ccc(OCC(O)CNCCc3ccccc3)cc12 (stereo not given)
inactive: outcome [1] | outcome [2] | outcome [3] | outcome [4] | outcome [5] | outcome [6] | outcome [7] | outcome [8] | outcome [9] | outcome [10] | outcome [11] | outcome [12] | outcome [13] | outcome [14] | outcome [15] | outcome [16] | outcome [17]

Cc1ccc(C2N(c3cccc(Cl)c3)C(=O)C3CCCN32)o1 (stereo not given)
active: potentiation [3] 19% | potentiation [4] 16% | potentiation [15] 13.4%
inactive: outcome [1] | outcome [2] | outcome [5] | outcome [6] | outcome [7] | outcome [8] | outcome [9] | outcome [10] | outcome [11] | outcome [12] | outcome [13] | outcome [14] | outcome [16] | outcome [17]

Cc1cc(C)cc(N(CC(=O)Nc2ccc(C)cc2Cl)S(=O)(=O)c2c(C)[nH]c(=O)[nH]c2=O)c1
inactive: outcome [1] | outcome [2] | outcome [3] | outcome [5] | outcome [6] | outcome [7] | outcome [8] | outcome [9] | outcome [10] | outcome [11] | outcome [12] | outcome [13] | outcome [14] | outcome [16] | outcome [17]
active: potentiation [4] 23% | potentiation [15] 78.6%

CCOC(=O)CCSc1nc(C)cc(C(F)(F)F)c1C#N
inactive: outcome [1] | outcome [2] | outcome [3] | outcome [4] | outcome [5] | outcome [6] | outcome [7] | outcome [8] | outcome [9] | outcome [10] | outcome [11] | outcome [12] | outcome [13] | outcome [14] | outcome [15] | outcome [16] | outcome [17]

COC(=O)[C@@]12CCCN1[C@H](c1ccc(-c3ccc(OC)cc3)cc1)[C@@H]1C(=O)N(C)C(=O)[C@@H]12
inactive: outcome [1] | outcome [2] | outcome [3] | outcome [5] | outcome [6] | outcome [7] | outcome [8] | outcome [9] | outcome [10] | outcome [11] | outcome [12] | outcome [13] | outcome [14] | outcome [16] | outcome [17]
active: potentiation [4] 32% | potentiation [15] 111%

CCOC(=O)COc1cc(-n2c(=S)[nH]c3ccccc3c2=O)c(Cl)cc1Cl
active: potentiation [3] 8% | potentiation [4] 21%
inactive: outcome [1] | outcome [2] | outcome [5] | outcome [6] | outcome [7] | outcome [8] | outcome [9] | outcome [10] | outcome [11] | outcome [12] | outcome [13] | outcome [14] | outcome [15] | outcome [16] | outcome [17]

CCCCN(C)C(=O)Cn1ncc2c3ccccc3n(CCC)c2c1=O
active: potentiation [4] 37% | potentiation [15] 42.7%
inactive: outcome [1] | outcome [2] | outcome [3] | outcome [5] | outcome [6] | outcome [7] | outcome [8] | outcome [9] | outcome [10] | outcome [11] | outcome [12] | outcome [13] | outcome [14] | outcome [16] | outcome [17]

CC(C)CCn1c(Sc2nc3ccccc3o2)nc2c1c(=O)[nH]c(=O)n2C
active: potentiation [4] 13% | potentiation [15] 45%
inactive: outcome [1] | outcome [2] | outcome [3] | outcome [5] | outcome [6] | outcome [7] | outcome [8] | outcome [9] | outcome [10] | outcome [11] | outcome [12] | outcome [13] | outcome [14] | outcome [16] | outcome [17]
